The values that follow come from PubChem BioAssay (Tox21).

Where “and” joins values, the source holds several entries; their conditions need not be identical. Identical values can stand only once. Inconclusive results are not listed. Some structures have more than one record in an assay (separate samples or runs), and their calls can disagree. Calls of active or inactive are those of the source. Unless noted, calls follow the shape of the dose curve; as a rule, active = well fitted curve in the direction sought with a large enough effect in the repeat runs; inconclusive = weak or mixed curves; inactive = no such curve, though single readings can be large; an effect the other way counts as inactive or inconclusive. Residues, ends and D or L forms follow the SMILES beside them.

Test [1] has as its target Estrogen receptor beta (Homo sapiens) (UniProt Q92731). In words: qHTS assay to identify small molecule agonists of the estrogen receptor beta (ER-beta) signaling pathway (AID 1259377; active = well fitted activation curve with a large enough effect in the signal ratio in the repeat runs, not every such curve was filed as active; the % refers to the signal ratio). The gist of the method: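 Ratiometric beta-lactamase FRET read-out came after 2 h substrate loading at room temperature. It followed 16 h compound treatment at 37C of GripTite HEK293T cells carrying a UAS-bla reporter, plated in 2% charcoal-stripped FBS medium.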

For test [2] the target is unchanged. In words: qHTS assay to identify small molecule antagonists of the estrogen receptor beta (ER-beta) signaling pathway (AID 1259378; active = well fitted inhibition curve with a large enough effect in the signal ratio in the repeat runs, not every such curve was filed as active; the % refers to the signal ratio; also: potency is read from the fitted curve at half-maximal effect). The gist of the method:
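ER-beta-UAS-bla HEK293T (GripTite) cells in 2% charcoal-stripped FBS medium were preincubated 6 hr at 37C, dosed with compound, then stimulated with 1 nM E2 (final) for 16 hr; beta-lactamase reporter read by B/G FRET fluorescence after 2 hr substrate loading.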
Background: Quantitative high-throughput screening tests each substance at several concentrations.

Test [3] can be described thus: qHTS assay to identify small molecule agonists of the androgen receptor (AR) signaling pathway in the presence of an antagonist - cell viability counter screen (AID 1259379).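 Also: MDA-kb2 human breast cancer cells carrying an MMTV luciferase reporter; series mostly up to about 92 µM; nearly all actives have a fitted effect of over 25% in size.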 The gist of the method:
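In MDA-kb2 cells (human breast carcinoma, MMTV-luciferase), compounds at 15 concentrations plus 3.0uM nilutamide; 16 hr, 37C, 0% CO2; CellTiter-Fluor fluorescence read for viability.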

The nature of test [4]: qHTS assay to identify small molecule agonists of the estrogen receptor beta (ER-beta) signaling pathway - cell viability counter screen (AID 1259380). Also: nearly all actives have a fitted effect of over 30% in size. The gist of the method: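 Viability of ER-beta-UAS-bla HEK293T cells was determined by CellTiter-Glo luminescence following 16 hr treatment with test compounds at 37C.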
Test [5] concerns the target Estrogen receptor (Homo sapiens) (UniProt P03372). In words: qHTS assay to identify small molecule agonists of the estrogen receptor alpha (ER-alpha) signaling pathway in the presence of an antagonist (AID 1259383; calls by dose curve; also: top concentration of the series differs between compounds; nearly all actives have a fitted effect of over 15% in size). The gist of the method:
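In VM7Luc4E2 cells, 4,000 per well, compounds at 15 concentrations were co-incubated 22hr at 37C with 10.0nM final ICI-182,780. Luminescence from the stably transfected 4×ERE-luciferase reporter was recorded 30min after ONE-Glo addition.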

The nature of test [6]: qHTS assay to identify small molecule agonists or antagonists of the thyroid stimulating hormone receptor (TSHR) signaling pathway - wild type cell line counter screen (AID 1259384; calls by dose curve). The gist of the method:
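Wild-type HEK293 cells were plated 18 h at 37 C/5% CO2, pin-dosed with compound plus Ro20-1724 medium, held 30 min at room temperature, then given cAMP-d2 and anti-cAMP-cryptate; fluorescence was read after 1 h. Fifteen concentrations, triplicate.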

Test [7] deals with Thyrotropin receptor (Homo sapiens) (UniProt P16473). In words: qHTS assay to identify small molecule antagonists of the thyroid stimulating hormone receptor (TSHR) signaling pathway (AID 1259385; calls by dose curve; also: nearly all actives have a fitted effect of over 20% in size). The gist of the method: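 TSHR-HEK293 cells were plated and held 18 h at 37C/5% CO2, then given compound plus Ro20-1724 and stimulated with TSH at 1.5 ng/mL final. After 30 min at room temperature, cAMP was detected with cAMP-d2/anti-cAMP-cryptate (1 h) by fluorescence.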

The nature of test [8]: qHTS assay to identify small molecule agonists of the estrogen receptor alpha (ER-alpha) signaling pathway in the presence of an antagonist - cell viability counter screen (AID 1259386).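 Also: cells exposed to compounds for 22 h at 37 °C before the viability read; nearly all actives have a fitted effect of over 30% in size.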 Also: potency is read from the fitted curve at half-maximal effect. The gist of the method:
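Fluorescent CellTiter-Fluor viability signal from VM7Luc4E2 cells, with the reagent added during the final hour of a 22hr compound exposure at 37C in the presence of 10.0nM ICI-182,780.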

Test [9] concerns the target Progesterone receptor (Homo sapiens) (UniProt P06401). In words: qHTS assay to identify small molecule agonists of the progesterone receptor (PR) signaling pathway (AID 1346784; calls by dose curve; also: nearly all actives have a fitted effect of over 30% in size). The gist of the method:
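Agonist qHTS: compounds pinned onto 3,000 PR-UAS-bla HEK 293T cells per well in charcoal-stripped serum medium, 16hr at 37C, then beta-lactamase activity measured by LiveBLAzer FRET fluorescence after 2 hours at room temperature.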

Test [10] has the same target. In words: qHTS assay to identify small molecule antagonists of the progesterone receptor (PR) signaling pathway (AID 1346795; active = well fitted inhibition curve with a large enough effect in the signal ratio in the repeat runs, not every such curve was filed as active; the % refers to the signal ratio). The gist of the method: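 Antagonist mode with agonist R5020 at 1 nM final and 16 hr incubation at 37C. Reporter was beta-lactamase driven by UAS in HEK293T (PR-UAS-bla), 2% charcoal-stripped serum; signal from LiveBLAzer FRET substrate, 2 hr at room temperature.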

The nature of test [11]: qHTS assay to identify small molecule antagonists of the progesterone receptor (PR) signaling pathway - cell viability counter screen (AID 1346798). Also: series mostly up to about 92 µM; nearly all actives have a fitted effect of over 50% in size. The gist of the method:
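Cytotoxicity read as CellTiter-Glo luminescence (30 min, room temperature) in the same wells as the beta-lactamase readout. HEK293T PR-UAS-bla cells in charcoal-stripped 2% FBS received compound and R5020, then 16 h at 37C, 5% CO2.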

Test [12] can be described thus: qHTS assay to identify small molecule agonists of the progesterone receptor (PR) signaling pathway - cell viability counter screen (AID 1346799; calls by dose curve; also: nearly all actives have a fitted effect of over 45% in size; also: potency is read from the fitted curve at half-maximal effect). The gist of the method: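 Cytotoxicity measured by CellTiter-Glo luminescence (30 min, RT) in the same wells as the PR beta-lactamase agonist read. Those HEK293T cells had 16 h compound treatment at 37 C in 2% charcoal-stripped FBS medium.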

Test [13] in a line: qHTS assay to identify small molecule antagonists of the TGF-beta/Smad signaling pathway - cell viability counter screen (AID 1346824). Also: nearly all actives have a fitted effect of over 50% in size. The gist of the method: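 SBE-bla HEK 293T cells were plated overnight at 37 C, then given compounds in DMSO plus TGF-beta1 (added as 0.25 ng/mL solution) for 5 hr. After the bla read, CellTiter-Glo was added to the same wells and luminescence read after 30 min at room temperature.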

A short description of test [14]: qHTS assay to identify small molecule agonists of the TGF-beta/Smad signaling pathway - cell viability counter screen (AID 1346829). Also: top concentration of the series differs between compounds; nearly all actives have a fitted effect of over 45% in size. The gist of the method: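 After overnight seating at 37 C and 5% CO2, reporter cells got compounds for 5 hr and FRET substrate for 2 hr; cell viability then came from CellTiter-Glo luminescence.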
A short description of test [15]: qHTS assay to identify small molecule agonists of the TGF-beta/Smad signaling pathway (AID 1346859; active = well fitted activation curve with a large enough effect in the signal ratio in the repeat runs, not every such curve was filed as active; the % refers to the signal ratio; also: series mostly up to about 77 µM). The gist of the method: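 Fluorescence (ex 405 nm; em 460 and 530 nm) was read 2 h after LiveBLAzer FRET substrate at RT. The preceding compound treatment of overnight-plated SBE-bla HEK293T cells lasted 5 h at 37 C.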
Test [16] concerns the target Thyrotropin-releasing hormone receptor (Homo sapiens) (UniProt P34981). In words: qHTS assay to identify small molecule antagonists of the thyrotropin-releasing hormone receptor (TRHR) signaling pathway (AID 1346877; active = well fitted inhibition curve with a large enough effect in the repeat runs, not every such curve was filed as active; also: series mostly up to about 51 µM). The gist of the method:
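In this cell-based calcium flux format, HEK293 cells expressing TRHR received test compound for 5 min before the agonist TRH (1 nM final). Dye loading lasted 2 h at 37 °C.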

The target is the same in test [17]. In words: qHTS assay to identify small molecule agonists of the thyrotropin-releasing hormone receptor (TRHR) signaling pathway (AID 1346891; calls by dose curve; also: series mostly up to about 58 µM). The gist of the method: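 Agonist-mode intracellular calcium readout: kinetic fluorescence over 3 min at 1 s intervals after compound addition to TRHR-HEK293 cells (18 h seeded, 2 h dye-loaded at 37 C). Fifteen concentrations, triplicates.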

Test [18] in a line: qHTS assay to identify small molecule antagonists of the estrogen receptor beta (ER-beta) signaling pathway - cell viability counter screen (AID 1259382). Also: series mostly up to about 92 µM; nearly all actives have a fitted effect of over 55% in size. The gist of the method: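 Tox21 10K library tested in qHTS format on ER-beta-bla HEK293T cells stimulated with 1nM E2; 16 hr treatment at 37C. Same-well CellTiter-Glo luminescence served as the cell viability measure.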

Chain of Progesterone receptor (Homo sapiens) (P06401 whole entry, looked up): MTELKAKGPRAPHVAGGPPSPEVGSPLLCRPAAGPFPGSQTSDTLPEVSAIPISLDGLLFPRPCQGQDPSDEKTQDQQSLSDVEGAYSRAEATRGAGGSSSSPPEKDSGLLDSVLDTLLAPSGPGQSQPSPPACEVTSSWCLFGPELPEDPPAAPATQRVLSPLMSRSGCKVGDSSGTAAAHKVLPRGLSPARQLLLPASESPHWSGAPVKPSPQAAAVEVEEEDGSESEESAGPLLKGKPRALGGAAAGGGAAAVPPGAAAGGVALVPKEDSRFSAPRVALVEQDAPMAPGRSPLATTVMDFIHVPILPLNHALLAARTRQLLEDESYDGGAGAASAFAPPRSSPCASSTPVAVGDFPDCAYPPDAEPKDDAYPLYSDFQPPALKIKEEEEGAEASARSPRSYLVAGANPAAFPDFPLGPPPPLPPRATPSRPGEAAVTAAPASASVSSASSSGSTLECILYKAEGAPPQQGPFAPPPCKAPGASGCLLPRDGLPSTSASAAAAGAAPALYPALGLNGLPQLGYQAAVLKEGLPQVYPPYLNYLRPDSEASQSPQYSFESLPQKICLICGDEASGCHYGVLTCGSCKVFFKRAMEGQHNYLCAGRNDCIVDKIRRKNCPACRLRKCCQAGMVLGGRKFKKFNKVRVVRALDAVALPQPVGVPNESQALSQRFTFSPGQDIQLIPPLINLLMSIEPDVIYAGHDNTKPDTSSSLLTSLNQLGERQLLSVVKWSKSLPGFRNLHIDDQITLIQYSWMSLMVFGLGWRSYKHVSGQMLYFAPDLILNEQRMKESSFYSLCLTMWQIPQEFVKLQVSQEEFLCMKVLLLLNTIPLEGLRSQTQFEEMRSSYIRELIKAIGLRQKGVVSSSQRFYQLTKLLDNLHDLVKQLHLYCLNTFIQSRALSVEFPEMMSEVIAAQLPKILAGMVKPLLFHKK
Chain of Thyrotropin receptor (Homo sapiens) (P16473 whole entry, looked up): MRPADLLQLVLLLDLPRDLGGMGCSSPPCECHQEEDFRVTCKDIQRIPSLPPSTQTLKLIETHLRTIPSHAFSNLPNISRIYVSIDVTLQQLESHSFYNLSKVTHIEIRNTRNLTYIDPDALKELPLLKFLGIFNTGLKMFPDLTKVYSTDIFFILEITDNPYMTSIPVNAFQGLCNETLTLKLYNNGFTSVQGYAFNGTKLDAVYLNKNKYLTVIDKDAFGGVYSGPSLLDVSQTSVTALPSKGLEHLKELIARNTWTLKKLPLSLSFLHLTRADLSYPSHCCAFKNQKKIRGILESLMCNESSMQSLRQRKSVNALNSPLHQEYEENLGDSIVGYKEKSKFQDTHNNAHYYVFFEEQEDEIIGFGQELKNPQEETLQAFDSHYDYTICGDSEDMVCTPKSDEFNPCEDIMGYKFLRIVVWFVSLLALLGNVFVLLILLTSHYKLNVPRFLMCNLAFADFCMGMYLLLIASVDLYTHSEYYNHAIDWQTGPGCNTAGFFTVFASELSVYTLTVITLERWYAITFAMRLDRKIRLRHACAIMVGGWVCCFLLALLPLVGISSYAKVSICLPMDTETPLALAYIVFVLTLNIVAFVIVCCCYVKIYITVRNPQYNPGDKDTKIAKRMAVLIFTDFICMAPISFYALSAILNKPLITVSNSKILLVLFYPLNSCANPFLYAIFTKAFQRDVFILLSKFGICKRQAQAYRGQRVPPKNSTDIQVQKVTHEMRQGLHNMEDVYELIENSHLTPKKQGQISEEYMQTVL
Chain of Thyrotropin-releasing hormone receptor (Homo sapiens) (P34981 whole entry, looked up): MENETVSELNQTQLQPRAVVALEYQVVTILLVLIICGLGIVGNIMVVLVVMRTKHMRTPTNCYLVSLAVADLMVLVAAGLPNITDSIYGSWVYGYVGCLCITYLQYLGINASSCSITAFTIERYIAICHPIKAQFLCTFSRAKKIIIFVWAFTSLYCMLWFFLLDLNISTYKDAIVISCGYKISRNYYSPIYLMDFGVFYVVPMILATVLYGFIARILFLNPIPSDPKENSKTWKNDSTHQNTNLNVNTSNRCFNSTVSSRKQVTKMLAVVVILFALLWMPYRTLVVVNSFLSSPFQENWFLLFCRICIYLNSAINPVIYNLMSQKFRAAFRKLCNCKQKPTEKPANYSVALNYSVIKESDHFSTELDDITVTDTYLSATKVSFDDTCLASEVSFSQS
Chain of Estrogen receptor (Homo sapiens) (P03372 whole entry, looked up): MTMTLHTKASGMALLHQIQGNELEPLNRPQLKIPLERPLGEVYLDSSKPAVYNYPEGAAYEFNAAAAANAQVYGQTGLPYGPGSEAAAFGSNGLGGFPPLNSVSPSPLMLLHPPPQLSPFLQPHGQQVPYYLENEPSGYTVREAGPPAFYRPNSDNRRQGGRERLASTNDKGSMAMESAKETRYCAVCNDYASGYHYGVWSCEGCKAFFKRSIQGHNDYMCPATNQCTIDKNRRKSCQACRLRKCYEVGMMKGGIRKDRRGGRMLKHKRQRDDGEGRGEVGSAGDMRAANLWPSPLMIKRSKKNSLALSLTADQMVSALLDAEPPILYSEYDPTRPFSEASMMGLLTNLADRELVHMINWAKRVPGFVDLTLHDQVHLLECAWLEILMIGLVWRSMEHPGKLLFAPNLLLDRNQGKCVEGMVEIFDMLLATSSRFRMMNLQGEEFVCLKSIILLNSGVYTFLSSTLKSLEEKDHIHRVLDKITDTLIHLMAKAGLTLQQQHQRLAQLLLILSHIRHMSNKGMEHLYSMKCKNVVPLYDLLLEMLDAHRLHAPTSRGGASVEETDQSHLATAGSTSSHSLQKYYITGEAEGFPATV
Chain of Estrogen receptor beta (Homo sapiens) (Q92731 whole entry, looked up): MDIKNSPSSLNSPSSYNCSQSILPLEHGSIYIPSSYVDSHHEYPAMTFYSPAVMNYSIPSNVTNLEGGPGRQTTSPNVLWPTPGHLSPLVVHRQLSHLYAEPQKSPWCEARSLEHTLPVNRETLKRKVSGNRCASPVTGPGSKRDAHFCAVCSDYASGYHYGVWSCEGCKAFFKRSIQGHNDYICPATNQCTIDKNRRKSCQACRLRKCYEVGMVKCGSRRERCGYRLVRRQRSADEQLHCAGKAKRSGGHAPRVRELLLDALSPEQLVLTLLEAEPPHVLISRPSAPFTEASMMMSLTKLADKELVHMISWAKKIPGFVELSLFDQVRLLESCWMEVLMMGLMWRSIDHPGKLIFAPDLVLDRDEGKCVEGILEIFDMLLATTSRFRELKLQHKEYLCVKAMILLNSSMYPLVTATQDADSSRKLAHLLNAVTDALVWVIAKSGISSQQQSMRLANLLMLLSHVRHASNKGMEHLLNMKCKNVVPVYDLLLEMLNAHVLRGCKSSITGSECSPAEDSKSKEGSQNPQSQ

On to `Nc1ccc(O)c(C(=O)O)c1`, for which the call in test [1], in [6], in test [7], in test [10], in test [13] and in test [15] was inactive. Further, the outcome in [16] and in test [17] was inactive. Besides, the Potency result in [2], in test [3], in [4], in test [5], in test [9] and in [11] was “inactive” in each case. For the same compound, the Potency entry in test [12] and in test [14] was “inactive” in each case. Also, the Potency in test [8] is 48.1 µM (active) and 54.5 µM (active).
With `CC(=O)NS(=O)(=O)c1ccc(N)cc1`, the outcome in [1], in test [10], in test [13], in test [15], in test [16] and in [17] was inactive. Further, the Potency result in [2], in test [3], in test [5], in test [8], in [9] and in test [11] was “inactive” throughout. The Potency entry in test [12] and in [14] was “inactive” throughout.
For `CCCC(CCC)C(=O)O`, the Potency entry in test [3], in [4], in test [18], in test [5], in test [8] and in test [9] was “inactive” each time. For the same compound, the Potency result in [11], in test [12] and in test [14] was “inactive” throughout. The call in test [6], in test [7], in test [10], in [13], in test [15] and in test [16] was inactive. For the same compound, the result in [17] was inactive.
`Cn1cc[nH]c1=S`: the result in test [1], in test [6], in test [7], in [10], in [13] and in test [15] was inactive. Moreover, the Potency in test [2] was 43.2 µM (active) and inactive; in test [12] it was 43.2 µM (active) and inactive. For the same compound, the Potency entry in test [3], in test [18], in test [5], in test [8], in [9] and in test [14] was “inactive” throughout.
`CC(O)C(=O)O` (stereo unspecified): the Potency result in test [3], in test [5], in [8], in [9], in [11] and in test [12] was “inactive” each time. The Potency result in test [14] was “inactive”. The compound was called inactive in [6], in test [7], in [10], in test [13], in test [15] and in [16]. Moreover, in [17], the call was inactive.
Turning to `O=C1NC(=O)c2ccccc21`, the Potency result in test [3], in test [8], in test [9], in test [11], in [12] and in [14] was “inactive” in each case. The call in test [6], in test [7], in test [10], in test [13] and in test [15] was inactive.
For the compound `COC(=O)[C@H](Cc1ccccc1)NC(=O)[C@@H](N)CC(=O)O` (H-Asp-Phe-OMe), the Potency entry in test [3], in [4], in [5], in [8], in test [9] and in [11] was “inactive” each time. Besides, the Potency entry in test [12] and in [14] was “inactive” throughout. For the same compound, the compound was classed as inactive in test [6], in test [7], in test [10], in test [13], in test [15] and in test [16]. For the same compound, in test [17], the result was inactive.
As for `CC(=O)OCC(COC(C)=O)OC(C)=O`, the outcome in test [1], in [6], in test [7], in [10], in test [13] and in test [15] was inactive. Moreover, the compound was classed as inactive in test [16] and in [17]. The Potency result in test [2], in test [3], in [8], in test [9], in test [11] and in test [12] was “inactive” in each case. The Potency entry in test [14] was “inactive”.
Turning to `NC(N)=O`, the compound was classed as inactive in test [1], in [6], in [7], in [10], in [13] and in test [15]. Besides, the Potency entry in test [2], in [3], in test [4], in [5], in test [8] and in test [9] was “inactive” throughout. The Potency result in test [11], in test [12] and in [14] was “inactive” each time.
